Screens deposited in PubChem BioAssay by The Scripps Research Institute Molecular Screening Center.
FBW7 activator = activators of human E3 ligase FBW7. AlphaScreen FBW7–phospho-cyclin E peptide binding, activator screen. normalized activity (activation), % at 26.1 µM. 650,000 compounds, 0.13% hits. AID 1259310; in the data active = normalized activity above about 1.9%;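 note: purified mutant Fbw7 with reduced substrate affinity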
Target sequence (Q969H0 whole entry, looked up): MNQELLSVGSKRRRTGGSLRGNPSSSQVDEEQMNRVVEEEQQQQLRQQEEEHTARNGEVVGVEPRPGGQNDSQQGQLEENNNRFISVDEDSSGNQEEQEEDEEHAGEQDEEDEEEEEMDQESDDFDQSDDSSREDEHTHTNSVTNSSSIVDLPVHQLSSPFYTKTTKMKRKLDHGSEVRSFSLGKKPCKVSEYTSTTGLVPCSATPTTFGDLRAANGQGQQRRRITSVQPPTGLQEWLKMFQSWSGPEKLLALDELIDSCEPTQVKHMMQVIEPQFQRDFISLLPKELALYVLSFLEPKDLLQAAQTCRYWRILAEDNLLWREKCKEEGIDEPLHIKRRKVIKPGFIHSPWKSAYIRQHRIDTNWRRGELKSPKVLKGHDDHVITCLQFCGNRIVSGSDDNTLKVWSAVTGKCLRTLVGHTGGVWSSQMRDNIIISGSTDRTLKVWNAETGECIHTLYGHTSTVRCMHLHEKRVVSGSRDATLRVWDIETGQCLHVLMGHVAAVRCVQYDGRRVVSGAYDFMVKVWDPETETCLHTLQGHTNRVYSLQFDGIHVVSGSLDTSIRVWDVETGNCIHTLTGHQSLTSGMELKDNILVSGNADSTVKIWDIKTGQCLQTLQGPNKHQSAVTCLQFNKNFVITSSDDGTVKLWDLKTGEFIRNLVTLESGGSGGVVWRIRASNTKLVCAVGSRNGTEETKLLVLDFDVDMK
GPR151 ag = activators of human GPR151 | Q8TDV0 | PathHunter beta-arrestin GPR151 cells, luminescence | activation, % at 11.2 µM | 650,000 compounds, 1% hits | AID 1508602; in the data active = activation above about 4.9%;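 note: 0% = median of compound wells and 100% = cells with positive control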
TEAD-YAP block = TEAD-YAP interaction inhibition | HEK-TIYL cells, TEAD-Gal4/YAP UAS-luciferase luminescence | inhibition, % at 9.12 µM | 640,000 compounds, 1.4% hits | AID 1259422; in the data active = inhibition above about 32%;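 note: 0% = median of test compound wells and 100% = reference inhibitor wells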
MITF primary = inhibitors of human MITF | O75030 | AlphaScreen MITF homodimerization, bead proximity signal | inhibition, % at 2.6 µM | 650,000 compounds, 0.91% hits | AID 1259374; in the data active = inhibition above about 50%;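 note: 0% = vehicle wells with protein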
Numbers without * were called inactive; · = not tested or not shown; ! = not active in a repeat. Only some compounds are listed: those with a hit (about 3.5% of all), similar ones and a draw of the others.

SMILES	FBW7 activator	GPR151 ag	TEAD-YAP block	MITF primary
O=C(O)CCCCCNC(=O)COc1ccc(Cl)cc1Cl	0	0	69*	9
O=C1N=C(N2CCCC2)S/C1=C/c1ccc(O)cc1	0	0	13	3
Cc1cc(=S)cc(C)n1CCCn1ccnc1	0	0	-2	-5
CCOC(=O)c1[nH]c2c(c1C)C(=O)CC(c1cccc(OC)c1)C2 (stereo not given)	0	1	44*	-3
COc1ccccc1/C=C1\C(=O)ON=C1C	0	2	-2	71*
O=C(Nc1ccc(N2CCOCC2)cc1)c1cccc(-n2cc(-c3nc4ccccc4o3)cn2)c1	2.4*	-1	-6	-5
Cc1ccccc1NC(=O)c1sc2nc3c(cc2c1N)C(=O)CCC3	0	2	39*	2
Cc1ccc(N(C(=O)C(C)(C)C)C2C=CS(=O)(=O)C2)cc1C (stereo not given)	0	0	1	8
COC(=O)c1ccccc1NC(=O)CN1C(=O)C(C)N(c2ccc(C)cc2)C1=O (stereo not given)	0	-2	45*	3
Nc1nc2c3cc4c(nc3sc2c2ccccc12)CCC4	0	-4	34*	-14
CCOC(=O)c1c(NC(=O)c2ccccc2Cl)sc2c1CC(C)(C)NC2(C)C	0	2	-16	-3
Cc1cnc(NCCN2CCOCC2)nc1NCc1cccc(C(F)(F)F)c1	0	1	32*	-6
Cc1ccc(OCCn2cc(C(=S)N3CCCC3)c3ccccc32)cc1C	0	0	52*	14
CC12CCC(C(=O)Nc3ccncc3)(C(=O)C1=O)C2(C)C (stereo not given)	0	0	-14	-11
CCOC(=O)C1=C(C)NC2=C(C(=O)C(C(=O)OC)C(C)C2)C1c1cccc(Cl)c1 (stereo not given)	0	1	14	5
Oc1c(C(Nc2ccccn2)c2ccccn2)ccc2cccnc12 (stereo not given)	0	1	17	26
Cc1ccc(-n2c(SCC(=O)Nc3nccs3)nnc2-c2ccccn2)c(C)c1	0	2	17	4
Cn1ncc2c(Nc3ccc(Cl)cc3Cl)ncnc21	0	1	2	12
Clc1ccc(CSc2nn3cnnc3s2)cc1	0	-1	53*	16
COc1cc2nc(-c3cccc(N)c3)nc(Nc3ccc(Oc4ccccc4)cc3)c2cc1OC	0	0	36*	3
COc1ccc(-c2coc3cc(O)ccc3c2=O)cc1	0	-3	53*!	25
CN(C)c1ccc(N=Cc2sc3ccccc3c2O)cc1	0	-1	76*	15
O=C(Cn1c(=O)oc2ccccc21)Nc1ccnc2ccccc12	0	1	32*	6
Cc1cc(NCc2cccc(C(F)(F)F)c2)nc(-c2csc3ccccc23)n1	0	0	-6	14
NS(=O)(=O)c1ccc(Nc2nccc(-c3cccc(OCCN4CCCCC4)c3)n2)cc1	0	0	68*	26
SMILES	FBW7 activator	GPR151 ag	TEAD-YAP block	MITF primary
COc1cc(/C=N/NC(=O)Cn2c3ccccc3c(=O)c3ccccc32)ccc1O	0	2	53*	13
COc1ccc(C(=O)NCc2ccc(S(N)(=O)=O)cc2)cc1OC	2.4*	1	0	12
CC(CCc1ccccc1)NC(=O)CCNS(=O)(=O)c1ccc(Br)cc1 (stereo not given)	0	0	6	12
Oc1cccc2ccc(/C=C/c3ccc4c(c3)OCO4)nc12	0	-5	80*	6
CS(=O)(=O)Nc1cccc(-c2ccnc(Nc3ccc(-c4ncn[nH]4)cc3)n2)c1	0	-1	72*	9
COc1cc(NC(=O)c2sc3nc(N)c(C#N)cc3c2N)cc(OC)c1OC	0	1	-11	29
COc1cc(-c2nc3sc(C)c(C)c3c(=O)o2)cc(OC)c1OC	2.3*	0	-4	-3
CCOC(=O)c1[nH]c(/C=N/NC(=O)c2ccncc2)c(C(=O)OCC)c1C	0	0	60*	-15
COc1cc(/C=C(/C#N)C(=O)Nc2cccc(C)c2)cc(Br)c1O	0	-1	3	-4
Cc1nc(C)c(C(=O)c2coc3ccc(O)cc23)o1	0	0	-28	11
CNc1nc(N/N=C/c2ccc(OC)c(OC)c2)nc(Nc2cccc(C(F)(F)F)c2)n1	0	2	53*	0
CC1=CC2=NC(=O)/C(=C\c3ccc(OCCOc4cccc(C)c4)cc3)C(=N)N2O1	2.2*	-1	-25	10
CN(C)C(=O)Cn1c(SCC(=O)N2CCCc3ccccc32)nc2ccccc21	0	0	35*	-6
